Screens from PubChem BioAssay.
tim10-1 inh: growth inhibitors of tim10-1 mutant yeast. S. cerevisiae tim10-1 ts strain growth, BacTiter-Glo, 24 h. inhibition, % at 20 µM. 330,000 compounds, 2.2% hits. AID 463190;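 active = inhibition of at least 40%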;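 note: mutant grown at 25 °C; 0% = DMSO wells with yeast and 100% = wells holding no yeast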
NALP3 yeast inh: inhibitors of NALP3 inflammasome in yeast | 330,000 compounds, 0.39% hits | Yeast reconstituted NLRP3/ASC/caspase-1, beta-gal luminescence, 24 h | AID 2825 | inhibition, % at 10 µM;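 active = inhibition of 50% or more; inactive = inhibition below 50%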;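 note: plate controls were induced DMSO wells for no effect and uninduced yeast grown without galactose for full effect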
tim23-1 inh: inhibits growth of tim23-1 mutant yeast. inhibition, % at 20 µM. 330,000 compounds, 1.3% hits. S. cerevisiae tim23-1 growth, BacTiter-Glo luminescence, 24 h;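 active = growth inhibition of the mutant yeast at or above 50%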;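 note: temperature-sensitive mutant grown at 25 °C; plate controls were DMSO-treated mutant yeast for no effect and medium wells lacking yeast for full effect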
PfHsp90 set2: inhibits growth of yeast expressing Plasmodium falciparum Hsp90 | S. cerevisiae expressing PfHsp90, BacTiter-Glo ATP, 48 h; yeast lacking PDR1 and PDR3 efflux regulators | inhibition, % at 9.4 µM | 310,000 compounds, 0.32% hits | AID 504621;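 active = every replicate shows inhibition above about 80%, whatever the replicate mean, limit read from the data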;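 note: 0% = DMSO neutral controls and 100% = 20 µM radicicol positive controls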
TIM10 inh: inhibits growth of TIM10 yeast strain; 330,000 compounds, 1.4% hits; inhibition, % at 10 µM; AID 463195; S. cerevisiae TIM10 strain growth, BacTiter-Glo luminescence, 24 h;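 active = inhibition of 40% or more at the single tested concentration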;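 note: wild-type TIM10 isogenic control strain grown at permissive 25 °C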
tim10-1 conf: confirmation of tim10-1 mutant yeast growth inhibitors; S. cerevisiae tim10-1 ts strain growth, BacTiter-Glo, 24 h; shares compounds with tim10-1 inh; inhibition, % at 20 µM; 7,400 compounds, 56% hits; AID 463213;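 active = inhibition of yeast growth at or above a set limit in either of two repeat tests at 20 µM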;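 note: tim10-1 mutant grown at permissive 25 °C to find synthetic lethal compounds; 0% = DMSO yeast wells and 100% = medium wells without yeast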
* marks the source's active call; other numbers are inactive results; x = no result shown. A selection: hits, their analogues and other compounds. The true share with any hit is near 3.7%.

SMILES	tim10-1 inh	NALP3 yeast inh	tim23-1 inh	PfHsp90 set2	TIM10 inh	tim10-1 conf
CC(C)(C)N(Cc1ccccc1)C(=O)c1ccc(Cl)cc1[N+](=O)[O-]	43*	10	35	-1	31	29*
O=C(c1cc(COc2cccc3cnccc23)on1)N1CCC(c2ccccc2Cl)C1 (stereo not given)	51*	-2	32	8	12	3
Cc1c(C(=O)Nc2ccccc2C(=O)N2CCOCC2)cccc1[N+](=O)[O-]	12	21	6	20	7	x
Cn1ncc(Cl)c1C(=O)Nc1cc(C(F)(F)F)ccc1F	47*	23	4	x	-3	10
COc1ccc(NC(=O)CC2C(=O)N(C)C(=S)N2CCc2ccc(F)cc2)cc1 (stereo not given)	14	8	15	x	7	x
COc1ccc(CN2C(=O)C(CC(C)C)Nc3ncnc(N4CCN(c5ccccc5)CC4)c32)cc1 (stereo not given)	43*	4	35	-8	26	23
Cc1cc(C)c2c(-n3cccc3)c(C(=O)NNS(=O)(=O)c3ccc(Cl)cc3)sc2n1	43*	4	40	-17	32	32*
Nc1cc(S(=O)(=O)N2CCCCC2)ccc1N1CCCCC1	45*	25	34	3	24	27
Cc1onc(-c2ccccc2Cl)c1C(=O)N1CCN(c2nc3ccccc3s2)CC1	49*	6	32	2	33	29
COc1ccc(OCC(O)CNC(C)c2ccccc2)cc1 (stereo not given)	42*	26	18	21	-18	2
CCOC(=O)c1c(N=CN(C)C)c2cc([N+](=O)[O-])cnc2n1C	-10	12	1	-16	-11	x
CCOc1ccc2nc(N3CCCC(C(=O)NCCCN4CC(C)CC(C)C4)C3)sc2c1 (stereo not given)	6	13	2	2	4	x
O=C(Nc1ccc(N2CCN(C(=O)c3ccccc3)CC2)c(Cl)c1)c1ccc(Br)o1	48*	22	43	x	33	39*
Cc1ccc2c(c1)N(C(=O)CCC(=O)NCCCN1CCN(C)CC1)CC(C)O2 (stereo not given)	-7	-1	0	-15	-1	x
Cc1ccc(S(=O)(=O)CCC(=O)OC(C)C(=O)N2CCc3ccccc32)cc1 (stereo not given)	2	12	14	-4	0	x
CC(C)Cn1c(N)c(C(=O)COC(=O)/C=C/c2ccccc2)c(=O)n(C)c1=O	42*	6	22	-7	17	22
CCOc1ccc2cc(C#N)c(SCC(=O)N3CCOCC3)nc2c1	43*	10	23	x	13	27
Cc1ccc(C(=O)Oc2ccc(Cl)c3cccnc23)cc1[N+](=O)[O-]	41*	20	39	-19	10	22
O=C(c1cc2ccccn2n1)N1CCN(c2cccc(C(F)(F)F)c2)CC1	22	-10	26	-19	9	x
C/C(CCc1oc2ccc(Cl)cc2c1-c1ccc(C)o1)=N\O	42*	7	26	-21	37	43*
CN1C[C@@H]2[C@@H]3C(=O)N(C)C(=O)[C@@H]3[C@](Cc3ccccc3)(C1=O)N2C(=O)c1ccccc1	x	x	x	4	x	x
COc1ccc2c(CCNC(=O)/C=C/c3ccc(OC)c(OC)c3)c[nH]c2c1	14	7	4	5	-18	x
CCCCc1ccc(S(=O)(=O)N2CCN(C(=O)c3ccco3)CC2)cc1	52*	4	34	5	23	32*
CC(C)c1nnc(NC(=O)CCS(=O)(=O)c2nc(-c3cccs3)cc(C(F)(F)F)n2)s1	61*	19	44	x	28	45*
N#C/C(=C\c1cc2ccccc2nc1N1CCOCC1)C(=O)Nc1ccc(N2CCOCC2)cc1	8	8	29	10	18	x
SMILES	tim10-1 inh	NALP3 yeast inh	tim23-1 inh	PfHsp90 set2	TIM10 inh	tim10-1 conf
CN(C(=O)COc1ncnc2sccc12)C1CCCCC1	7	2	11	5	6	x
COC(=O)[C@]1(C)CCC[C@@]2(C)C3CC[C@@]4(C)C[C@]3(CCC21)CC(=O)N4 (stereo not given in full)	10	25	37	x	6	x
C=CCn1c(C)nc2c(cnn2-c2ccccc2)c1=O	14	23	14	-7	0	x
Cc1ccc(-n2c(SCC(=O)Nc3cccc(S(N)(=O)=O)c3)nc3ccccc32)cc1	15	11	14	-1	15	x
Cc1ccc(C(C)C)cc1C(=O)CC1(O)C(=O)N(C)c2ccccc21 (stereo not given)	42*	-2	1	-1	33	32*
O=C1C(Cl)=C(Nc2cccc(O)c2)C(=O)N1Cc1ccccc1	42*	23	32	-7	32	31*
c1ccc(-c2nnc(OCc3cccnc3)c3ccccc23)cc1	-16	26	0	18	-64	x
CCCOc1ccc(CNC(=S)Nc2ccccc2)cc1Cl	43*	23	36	-34	23	23
CCC(=O)N/N=C(\C)CC(=O)Nc1ccccc1-c1ccccc1	14	9	27	7	5	x
O=S(=O)(c1ccc(-c2csc(-c3cccnc3)n2)cc1)N1CCCC1	44*	-47	31	-19	27	39*
COc1ccc(OCC(=O)Nc2ccc(S(=O)(=O)N3CCOCC3)cc2)cc1	48*	-12	24	-14	33	32*
Clc1ccccc1Nc1nnc(-c2ccncc2)s1	40*	37	42	66	30	41*
CCC(=O)c1coc2ccc(O)cc12	9	-7	15	x	-13	x
c1ccc(-n2nnnc2SCc2cccc3nsnc23)cc1	40*	15	36	-8	23	33*
CCS(=O)(=O)N1Cc2ccccc2CC1C(=O)NCC12CC3CC(CC(C3)C1)C2 (stereo not given)	40*	4	35	-23	26	29
Cc1cc2nnc(SCc3ccc4c(c3)OCO4)n2c2ccccc12	x	x	x	-23	x	x
NC(=O)C1CCCN(CC(=O)Nc2cc(S(=O)(=O)N3CCOCC3)ccc2N2CCCC2)C1 (stereo not given)	3	24	7	-8	-6	x
CC(=O)c1cc(CN2CCC(n3nccc3NC(=O)c3ccccc3)CC2)cs1	15	-12	15	7	4	x
O=C1c2cccc([N+](=O)[O-])c2C(=O)N1CCO	11	2	2	-6	-12	x
CCCN(Cc1ccccc1)C(=S)Nc1cccc(C)c1C	5	12	11	11	1	x
COc1ccc(NC(=O)NCC(C)CSc2ccc(C)cc2)c(OC)c1 (stereo not given)	12	10	11	-12	1	x
CSc1ccc(/C=C/c2ccc3cccc(O)c3n2)cc1	4	28	-2	60	-3	x
